{"source": "PubChem BioAssay (NCATS)", "note": "Results filed as inconclusive are left out. Calls of active or inactive are those of the source. Calls follow the shape of the dose curve; as a rule, active = well fitted inhibition curve with a large enough effect; inconclusive = small, poorly fitted or top-dose-only effect; inactive = no such curve, though single readings can be large or run the other way.", "data": [{"experiment": "P-glycoprotein substrates identified in KB-3-1 adenocarcinoma cell line, qHTS therapeutic library screen (AID 1346986); also: nearly all actives have a fitted effect of over 60% in size", "settings": "KB-3-1 parental cells viability, CellTiter-Glo, 72 h; series mostly up to 44.5 µM", "procedure,_shortened": "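Viability read by CellTiter-Glo after 72 h compound exposure in dose-response of KB-3-1 and KB-8-5-11 (P-gp-high) cells. Hits needed AC50 < 10 uM, >50% maximum response and curve class -1.1 to -2.4. Cherry-picks retested ± tariquidar, including pcDNA/MDR-19 HEK-293 pair.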", "values": [{"smiles": "C[C@@H]1O[C@@H](O[C@H]2[C@H](O[C@H]3[C@H](O[C@H]4CC[C@@]5(C)C(CC[C@]6(C)C5CC=C5[C@@H]7CC(C)(C(=O)O)C[C@@H](O)[C@]7(C)CC[C@]56C)[C@@]4(C)CO)O[C@H](C(=O)O)[C@@H](O)[C@@H]3O)O[C@H](CO)[C@H](O)[C@@H]2O)[C@H](O)[C@H](O)[C@H]1O", "note": "(stereo not given in full)", "outcome": "inactive [at 9.29 µM]"}, {"smiles": "O=C1N(CC2CCCCN2)CCN1c1ccccc1", "note": "(stereo not given)", "Potency": "inactive"}, {"smiles": "C[C@@H]1O[C@@H](O[C@H]2[C@H](O[C@H]3CC[C@@]4(C)C(CC[C@]5(C)C4CC=C4[C@@H]6CC(C)(C)CC[C@]6(C(=O)O)CC[C@]45C)[C@]3(C)CO)OC[C@H](O)[C@@H]2O)[C@H](O)[C@H](O[C@@H]2OC[C@@H](O)[C@H](O)[C@H]2O)[C@H]1O", "note": "(stereo not given in full)", "outcome": "inactive [at 9.29 µM]"}, {"smiles": "CC[C@H](/C=C/[C@@H](C)[C@H]1CC[C@H]2[C@@H]3CC=C4C[C@@H](O)CC[C@]4(C)[C@H]3CC[C@]12C)C(C)C", "outcome": "inactive [at 5.11 µM]"}, {"smiles": "C[C@@H]1O[C@@H](O[C@H]2[C@H](OC(=O)[C@]34CCC(C)(C)C[C@H]3C3=CCC5[C@@]6(C)C[C@H](O)[C@H](O[C@@H]7O[C@H](CO[C@@H]8OC[C@H](O)[C@H](O)[C@H]8O)[C@@H](O)[C@H](O)[C@H]7O)C(C)(C)C6CC[C@@]5(C)[C@]3(C)C[C@H]4O)OC[C@@H](O)[C@@H]2O)[C@H](O)[C@H](O[C@@H]2OC[C@](O)(CO)[C@H]2O)[C@H]1O[C@@H]1OC[C@H](O)[C@H](O[C@@H]2OC[C@@H](O)[C@H](O)[C@H]2O)[C@H]1O", "note": "(stereo not given in full)", "outcome": "inactive [at 9.29 µM]"}]}]}
